# DAT uptake mod = changed human dopamine transporter uptake under cocaine IC80 | Q01959 | LLC-PK1 hDAT cells, [14C]-dopamine uptake with cocaine IC80; actives deviate in either direction | B-score at 10 µM | 1.3% of 110,000 active;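 active means Z score or B-score, a plate-position-corrected score, falls beyond the plate's 99.7% confidence bounds, in either direction; inactive means both scores lie inside the 99.7% bounds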;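 further: scored against the spread of the other compound wells on the same plate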
# Target sequence (Q01959 whole entry, looked up): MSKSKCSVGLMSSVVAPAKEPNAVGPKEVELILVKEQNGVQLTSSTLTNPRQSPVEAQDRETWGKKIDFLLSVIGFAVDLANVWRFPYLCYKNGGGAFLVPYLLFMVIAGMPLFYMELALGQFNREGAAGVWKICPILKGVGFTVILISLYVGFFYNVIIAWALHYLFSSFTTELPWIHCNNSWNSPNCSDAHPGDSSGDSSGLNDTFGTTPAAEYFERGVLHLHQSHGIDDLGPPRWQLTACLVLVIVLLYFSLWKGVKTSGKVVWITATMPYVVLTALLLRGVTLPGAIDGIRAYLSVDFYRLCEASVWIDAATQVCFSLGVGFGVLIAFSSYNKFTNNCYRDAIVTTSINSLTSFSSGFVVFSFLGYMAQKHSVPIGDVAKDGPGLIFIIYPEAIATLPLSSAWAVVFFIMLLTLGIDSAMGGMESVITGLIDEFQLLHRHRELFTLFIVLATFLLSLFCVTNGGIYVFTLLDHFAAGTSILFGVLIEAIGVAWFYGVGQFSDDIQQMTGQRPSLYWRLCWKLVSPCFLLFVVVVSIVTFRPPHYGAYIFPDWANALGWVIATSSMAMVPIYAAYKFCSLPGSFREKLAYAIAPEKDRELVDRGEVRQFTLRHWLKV
# CYP2C19 inhib = inhibitors of human CYP2C19; CYP2C19 Supersomes, luciferin-H EGE luminescence, 30 min; 21% of 96,000 active; inhibition, % at 5 µM; P33261;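 active means CYP2C19 inhibition above a set limit at 5 µM in the primary screen, cut at about 50% in these data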;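 further: plate controls were negative control wells for no effect and 2.5 mM tranylcypromine positive control for full effect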
# CYP2C19 activ = activators of human cytochrome P450 2C19; P33261; recombinant CYP2C19, luciferin-H EGE luminescence; active compounds read high; 0 = fully inhibited enzyme, 1 = untreated enzyme; activation factor at 5 µM; 96,000 tested, under 10 active;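 active means activation factor of at least 2 at 5 µM in the primary screen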;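 further: 0 = wells with 2.5 mM tranylcypromine and 1 = vehicle-only wells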
# CYP2C9 act = increases human cytochrome P450 2C9 activity; 1.4% of 96,000 active; P11712; recombinant CYP2C9, luciferin-H conversion, luminescence; active compounds read high; factor 1 = untreated enzyme, 0 = blocked; activation factor at 5 µM;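 active means activation factor of 2 or more for CYP2C9 at a 5 µM dose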;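 further: 0 = sulfaphenazole-blocked wells and 1 = vehicle-only wells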
# CYP2C9 inh = human CYP2C9 inhibition. P11712. 20% of 96,000 active. CYP2C9 Supersomes, luciferin-H conversion, luminescence. inhibition, % at 5 µM;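 active means blocking of liver enzyme CYP2C9 beyond about 50% at 5 µM, limit read from the data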
# D1 allo mod = allosteric modulators of human D1 dopamine receptor; AID 641; B-score at 10 µM; P21728; 5.9% of 58,000 active; HEK293 D1, CRE-luciferase, dopamine EC30 potentiation; actives deviate in either direction;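 active means luminescence count or its row- and column-corrected plate score outside the 99.7% band of the plate's sample wells, on either side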
# Starred values were filed as active, the others as inactive; . = no result given. Shown are actives, neighbours in structure and some others; about 28% of the full set was active somewhere.
SMILES,DAT uptake mod,CYP2C19 inhib,CYP2C19 activ,CYP2C9 act,CYP2C9 inh,D1 allo mod
Cc1ccc(OCC(O)CN2C(=O)NC(C)(C)C2=O)cc1 (stereo not drawn),0.09,.,.,.,.,.
Cc1ccccc1NC(=O)CSc1nc2cc3c(cc2cc1C)CCC3,-0.71,8,0.9,0.5,52*,.
COc1cccc(NC(=O)CN2CCN(S(=O)(=O)c3ccc(F)cc3)CC2)c1,-0.12,43,0.6,0.9,10,.
CCc1nc(C)cn1S(=O)(=O)c1cc(Br)ccc1OC,-0.0091,96*,0,1.1,-12,-0.07
COc1ccccc1NC=C1C(=O)OC2(CCCCC2)OC1=O,-1.3,20,0.8,2.8*,-177,-6.9*
O=C(CN(C(=O)CCC(=O)Nc1nccs1)c1ccc(F)c(Cl)c1)NCc1ccco1,-0.11,76*,0.2,0.7,27,0.29
Cc1cc(N2CC(=O)N(CCc3ccccc3)C(=O)C2)n2ncnc2n1,-1.7e-05,-7,1.1,1,2,-0.71
COc1ccc(S(=O)(=O)Nc2cc(C)c(O)cc2C(C)C)cc1,2.6,99*,0,2.4*,-135,-1.3
COc1ccc(N=c2oc3c(OC)cccc3cc2C(=O)NCc2ccco2)cc1OC,0.041,50*,0.5,0.3,72*,-3.9*
CCOC(=O)C1C2C=CC3(CN(C4CCCC4)C(=O)C13)O2 (stereo not drawn),-0.84,11,0.9,1.1,-10,-0.24
COc1cc(CNc2ccc3c(c2)CCC3)cc(OC)c1O,-1.1,32,0.7,1,-3,-0.28
CCn1c(SCC(=O)O)nnc1-c1ccccc1,.,7,0.9,1,3,0.33
COC(=O)c1ccccc1NC(=O)Cn1cc(Br)cn1,-0.56,60*,0.4,1,0,2.5
CC(C)CC1(C(=O)NCc2cc(F)cc(C(F)(F)F)c2)C=CCN1C(=O)c1ccccc1 (stereo not drawn),-0.5,.,.,.,.,.
COC(=O)C(Cc1cnc(Cl)s1)(C(=O)OC)c1ccc([N+](=O)[O-])cc1,0.43,91*,0.1,0.3,73*,.
CCCOc1ccc(N2CC(C(=O)Nc3ccccc3F)CC2=O)cc1 (stereo not drawn),-0.14,3,1,0.6,41,-0.63
OC12CCCCC1C(c1ccc3c(c1)OCO3)N(Cc1cccc(F)c1)CC2 (stereo not drawn),-0.024,79*,0.2,0.2,79*,0.33
CC(N=C1NS(=O)(=O)c2ccccc21)C(=O)NCc1ccc2c(c1)OCO2 (stereo not drawn),-0.75,58*,0.4,0.1,86*,.
O=c1c2cc(N3CCOCC3)ccc2[nH]c(=S)n1Cc1cccc(Cl)c1,1.1,-5,1.1,1,2,.
COC1Cc2ccccc2N(C(=O)N2CCN(CCO)CC2)c2ccccc21 (stereo not drawn),.,32,0.7,1.1,-5,-0.024
Cc1onc(-c2c(F)cccc2Cl)c1C(=O)N1CCCc2ccccc21,0.0098,66*,0.3,0.7,26,-0.2
O=c1cc(N2CCCCC2)c(-c2ccccc2)nn1Cc1c(Cl)cccc1Cl,0.77,27,0.7,0.6,45,.
c1ccc(CN2CCN(c3nc(-c4ccccc4)nc4ccccc34)CC2)cc1,-0.099,8,0.9,0.7,29,.
COc1ccccc1C(c1nnnn1C(C)(C)C)N1CCCCCC1 (stereo not drawn),0.59,52*,0.5,0.2,77*,0.078
COc1ccc(-c2nn3c(-c4ccccn4)nnc3s2)cc1OC,1.1,.,.,.,.,.
SMILES,DAT uptake mod,CYP2C19 inhib,CYP2C19 activ,CYP2C9 act,CYP2C9 inh,D1 allo mod
CCN(CC)S(=O)(=O)c1ccccc1/C=N\O,0.89,49,0.5,0.9,10,-2
O=C(Nc1ccccc1)NC1CC2CCC(C1)N2Cc1nnnn1Cc1ccc2c(c1)OCO2 (stereo not drawn),0.11,17,0.8,0.6,40,.
CN1CCN(c2ccc(Cl)cc2NS(=O)(=O)c2ccccc2Cl)CC1,0.3,19,0.8,0.8,17,-1.3
O=C(O)c1cc2nc3c(c(C(F)(F)F)n2n1)CCc1ccccc1-3,-0.019,-18,1.2,1.2,-16,-4.5*
Cc1sc2nc(C(C)Nc3ccccc3N3CCOCC3)[nH]c(=O)c2c1C (stereo not drawn),-7.5*,35,0.7,0.5,54*,0.43
COC(=O)COc1ccc(S(=O)(=O)Nc2ccc(C(N)=O)cc2)cc1Cl,-0.39,15,0.9,0.6,42,0.19
CCO[C@H]1OC(C(=O)NCc2ccccc2)=C[C@@H](c2cn(C(C)=O)c3ccccc23)[C@@H]1CCCO,1.1,.,.,.,.,.
CCN(CC)C(=O)C1CCN(Cc2ccc(Br)cc2)CC1,-0.26,25,0.8,0.9,12,0.091
Cc1ccc(S(=O)(=O)c2c(COC(=O)c3ccccc3Cl)c(-c3ccccc3)nn2C)cc1,1.5,50*,0.5,0.3,70*,.
COc1ccc(C(=O)O/N=C(\C)c2ccccc2)cc1,0.0021,52*,0.5,0.1,88*,.
O=C(CSc1ncc(C(F)(F)F)cc1Cl)N1CCN(S(=O)(=O)c2ccccc2)CC1,1.4,81*,0.2,1,0,-0.69
CC(C)(C)CC(=O)Nc1nnc(C(F)(F)F)s1,2.8*,.,.,.,.,.
CCCCn1c(=O)[nH]c(=O)c2c1nc(CN1C(=O)c3ccccc3S1(=O)=O)n2CCC,1.9,80*,0.2,0,98*,9.8*
COc1ccccc1-c1nn2c(-c3ccc(C(C)(C)C)cc3)nnc2s1,.,-2,1,0.4,56*,.
CCOC(=O)c1nn(-c2ccccc2)c(-c2ccccc2)c1C(=O)c1ccccc1,-2.1,40,0.6,0.4,59*,.
C=CCn1c(C)cc(C(=O)CSc2nnc3c(Cl)cc(Cl)cn23)c1C,-0.31,78*,0.2,1.9,-88,.
CC(C)(C)c1nnc(NC(=O)NS(=O)(=O)c2ccccc2)s1,-0.19,-3,1,0.8,21,.
Cc1cccc(NC(=O)C2CCCC2)c1,0.026,.,.,.,.,.
COCc1cc(=O)[nH]c2cc(NC(=O)C3CC3)c(C)cc12,-0.59,9,0.9,1,4,.
Fc1ccc2c(c1)C(c1ccc(N3CCOCC3)cc1)=NNC(c1cccs1)=N2,0.66,90*,0.1,0.2,84*,.
O=C(Oc1oc(-c2ccco2)nc1C=Nc1ccc(Cl)cc1)c1ccco1,.,-6,1.1,0.9,10,.
CCC1SC2=NC(C)=C(C(=O)OC)C(c3cccs3)N2C1=O (stereo not drawn),-0.062,90*,0.1,0.6,44,-0.08
O=C(N[C@@H](c1ccccc1)[C@@H]1C[C@H]1C(=O)O)OCc1ccccc1,0.015,.,.,.,.,.
CC(C)Cc1cc(C(=O)Nc2ccc(F)cc2F)no1,0.073,20,0.8,1.8,-76,-1.6
CCOC(=O)C(NC(=O)CC)(Nc1ccccc1OC)C(F)(F)F (stereo not drawn),0.0014,41,0.6,0.5,47,0.57
CCCCSc1nc(NCc2ccco2)c2c3c(sc2n1)COC(C)(C)C3,0.041,11,0.9,0.5,46,.
COc1cc(NC(=O)CS(=O)(=O)c2ccc(C)cc2)cc(OC)c1OC,-0.82,73*,0.3,0.8,20,0.13
CNC(=O)c1sccc1SCc1ccc(Cl)cc1Cl,-0.58,75*,0.2,0.6,38,.
Cc1cc(C)n2nc(/C(C#N)=C/c3ccccc3)c(C#N)c2n1,0.77,5,0.9,0.8,18,.
